From PubChem BioAssay (Tox21)
Inconclusive results are not listed. Active and inactive are the calls of the source. Calls come from the whole dose curve; as a rule, active = well fitted inhibition curve with a large enough effect in the signal ratio in the repeat runs (not every such curve was filed as active); inconclusive = weak or mixed curves, or effect the other way; inactive = flat fitted curve, though single readings scatter; the % refers to the signal ratio. Peptide text beside a SMILES is read from it.

assay: cAMP Responsive Elements (CRE) small molecule antagonists, cell-based qHTS assay (AID 1963591); conditions: CRE-bla HEK293T, beta-lactamase FRET ratio; series mostly up to 92.4 µM; activity change, negative = inhibition: at the top concentration
Text: U.S. Tox21 Program National Center for Advancing Translational Sciences [NCATS] Division of Preclinical Innovation [DPI] U.S. Environmental Protection Agency [EPA] National Institutes of Environmental Health Sciences [NIEHS] National Toxicology Program [NTP] U.S. Food and Drug Administration [FDA] Tox21 Assay Overview: CREB (cyclic-AMP Responsive Element Binding Protein) is a cellular transcription factor. It binds to certain DNA sequences called cAMP Responsive Elements (CRE) and regulates the transcription of the genes. […] This cell line can be used to find agonists/antagonists of the cyclic AMP signaling pathway. The activation of the report gene under culture conditions can be detected by fluorescence intensity. This cell line has been used to screen the Tox21 10K compound library to […].
Tox21 Assay Protocol Summary: CRE-bla Hek 293T cells were suspended in assay medium (DMEM containing 10% dialyzed FBS, 0.1 mM NEAA, 1 mM sodium pyruvate and 25 mM HEPES) and dispensed at 2,000 cells/4 uL /well into 1536-well black wall/clear bottom plates using a Multidrop Combi (ThermoFisher Scientific, Waltham, MA) dispenser. After the assay plates were incubated at 37 C/5% CO2 for 18 hrs, 23 nL of compounds dissolved in DMSO, positive controls or DMSO only was transferred to the assay plate by a pintool workstation (Kalypsys, San Diego, CA), followed by addition of 1 […] uL of 1.25uM NKH477 (0.25 uM as final concentration) in assay medium using a Flying Reagent Dispenser (Aurora Discovery, San Diego, CA). The plates were incubated at 37 C and 5% CO2 for 3 hrs. Then 1 uL of LiveBLAzer B/G FRET substrate (Invitrogen, Carlsbad, CA) was added to each well using Bioraptr Flying Reagent Dispenser (FRD, Aurora Discovery, San Diego, CA). The plates were incubated at room temperature for 2 h.
% is set by controls: 0 for no effect and ±100 for the full control effect.

Row | SMILES | activity change, negative = inhibition
1 | COC(=O)C1=C(C)NC(C)=C(C(=O)OC(C)(C)CN(C)CCC(c2ccccc2)c2ccccc2)C1c1cccc([N+](=O)[O-])c1 (stereo not given) | 0.0951% [at 42.4 µM] (inactive)
2 | OCC(O)[C@@H](O)[C@H](O)[C@H](O)CO[C@H]1O[C@H](CO)[C@@H](O)[C@H](O)[C@H]1O (stereo not given in full) | 1.51% (inactive)
3 | CC(=O)OCC[N+](C)(C)C | 0.671% [at 42.4 µM] (inactive)
4 | O=C(CCc1ccc(O)cc1)c1c(O)cc(O)cc1O | -59.5% (inactive)
5 | CCOC(=O)COc1ccc(C)cc1 | 0.855% (inactive)
6 | Cc1c(Cn2ccnc2)c2ccccc2n1CCC(=O)O | 0.817% [at 42.4 µM] (inactive)
7 | O=C(O)c1c(O)c(-c2ccccc2)nc2ccccc12 | -6.3% [at 42.4 µM] (inactive)
8 | CC(C)COC(=O)c1ccccc1 | 9.85% (inactive)
9 | C[C@@H]1C[C@H]2[C@@H]3CCC4=CC(=O)C=C[C@]4(C)[C@@]3(F)[C@@H](O)C[C@]2(C)[C@@]1(O)C(=O)CO | -9.77% (inactive)
10 | CCCCOC(=O)/C=C\C(=O)OCCCC | -3.94% (inactive)
11 | CCOC(=O)C(O)c1ccccc1 (stereo not given) | 3.38% [at 42.4 µM] (inactive)
12 | Nc1ccc(S(=O)(=O)Nc2ccccc2)cc1 | -17.6% [at 42.4 µM] (inactive)
13 | CN(C)CCN(Cc1ccsc1)c1ccccn1 | -13.1% [at 42.4 µM] (inactive)
14 | CC(=O)N[C@@H](CO)C(=O)N[C@@H](CC(=O)O)C(=O)N[C@@H](CCCCN)C(=O)N1CCC[C@H]1C(=O)O (Ac-SDKP-OH) | -0.514% [at 42.4 µM] (inactive)
15 | NS(=O)(=O)c1cc(-c2nn[nH]n2)c(NCc2cccs2)cc1Cl | -9.97% [at 42.4 µM] (inactive)
16 | CC1(C)C(=O)C(C)(C)C1=O | 9.16% (inactive)
17 | CCCCCCCCCCCCS(=O)(=O)Cl | -6.5% [at 18.9 µM] (inactive)
18 | COc1ccc(C(=O)N2CCN(CC(=O)N3CCOCC3)CC2)cc1 | 0.593% [at 42.4 µM] (inactive)
19 | CCOC(=O)c1ccc(NC(=O)CN2CCCCC2)cc1 | -2.42% [at 42.4 µM] (inactive)
20 | COc1ccccc1N1CCN(CCCNc2cc(=O)n(C)c(=O)n2C)CC1 | 14.4% [at 42.4 µM] (inactive)

Row | SMILES | activity change, negative = inhibition
21 | CCOC(=O)CC(=O)c1cc(F)c(Cl)nc1Cl | -16.2% (inactive)
22 | O=C=Nc1cccc(C(F)(F)F)c1 | -7.87% (inactive)
23 | CC(=O)Nc1ccc(OCC(O)CNC(C)C)cc1 (stereo not given) | -0.569% [at 42.4 µM] (inactive)
24 | CCOC(=O)CS | -0.886% (inactive)
25 | OC[C@@H](O)[C@H](O)[C@@H](O)[C@@H](O)CO | 9.35% (inactive)
26 | Cc1ccc(N(CCO)CCO)cc1 | -0.138% (inactive)
27 | CCOC(=O)[C@H](CCc1ccccc1)N[C@H]1CS[C@H](c2cccs2)CN(CC(=O)O)C1=O | 0.211% [at 42.4 µM] (inactive)
28 | C=CC(OCC)OCC | -5.47% (inactive)
29 | CCc1cc(Cl)c(OC)c(C(=O)NC[C@@H]2CCCN2CC)c1O | -1.07% [at 42.4 µM] (inactive)
30 | C[N+](C)(C)CC(O)CC(=O)[O-] (stereo not given) | -8.85% [at 42.4 µM] (inactive)
31 | Oc1cccc2[nH]ccc12 | -3.15% [at 42.4 µM] (inactive)
32 | CCCCCCCCCCCCCCCCCCN(C)C | -8.23% [at 42.4 µM] (inactive)
33 | C=CCn1c(=O)n([C@@H]2O[C@H](CO)[C@@H](O)[C@H]2O)c2nc(N)[nH]c(=O)c21 | -0.424% [at 42.4 µM] (inactive)
34 | C=C1C[C@@]23CC[C@H]4[C@@](C)(CCC[C@@]4(C)C(=O)O[C@@H]4O[C@H](CO)[C@@H](O)[C@H](O)[C@H]4O)[C@@H]2CC[C@]1(O[C@@H]1O[C@H](CO)[C@@H](O)[C@H](O[C@@H]2O[C@H](CO)[C@@H](O)[C@H](O)[C@H]2O)[C@H]1O[C@@H]1O[C@H](CO)[C@@H](O)[C@H](O)[C@H]1O)C3 | 1.85% (inactive)
35 | CC[C@H]1OC(=O)[C@H](C)[C@@H](O[C@H]2C[C@@](C)(OC)[C@@H](O)[C@H](C)O2)[C@H](C)[C@@H](O[C@@H]2O[C@H](C)C[C@H](N(C)C)[C@H]2O)[C@](C)(O)C[C@@H](C)C(=O)[C@H](C)[C@@H](O)[C@]1(C)O | 0.189% [at 42.4 µM] (inactive)
36 | C=C[C@@H](C)CCC=C(C)C | 13.1% (inactive)
37 | CCOC(=O)c1ccccc1O | 6.65% [at 42.4 µM] (inactive)
38 | CN(C)[C@@H]1C(=O)C(C(=O)NCN2CCCC2)=C(O)[C@@]2(O)C(=O)C3=C(O)c4c(O)cccc4[C@@](C)(O)C3C[C@@H]12 (stereo not given in full) | -1.07% [at 42.4 µM] (inactive)
39 | CCCCCCCC | 0.716% (inactive)
40 | CC(=O)CCc1ccc(O)cc1 | 3.02% (inactive)
